# From the supplement of paper PMC6555819
# Legend:
# Assay in all cases: PBM binding z-score (relative to random genomic background probes); higher = stronger binding; sequences stand for … in GC…GCGATTGACAGCGTAGAATGAAGG
# [1] = test system: FXR:RXRa (NR concentration 270 nM, RXRa partner concentration 90 nM)
# Outline: (§1)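 The probes on custom Agilent 4×180K protein-binding microarrays were double-stranded, with 34-nt variable regions bearing direct-repeat seeds, single-nucleotide variants, half-site ablations and random human genomic background sequences. Incubation lasted 1 h with ligand-free nuclear receptor dimers in PBS pH 7.4, 2% milk, 0.02% Triton X-100, 1 mM DTT, 0.2 mg/mL BSA and 0.4 mg/ml salmon testes DNA. Antibodies against each partner (one per run) detected bound dimers, and fluorescence scans were regression-normalized. Binding z-scores take the random background probes as reference.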
# [2] = test system: LXRa:RXRa (NR concentration 270 nM, RXRa partner concentration 90 nM)
# Outline: as §1
# [3] = test system: LXRa homodimer (NR concentration 270 nM)
# Outline: as §1
# [4] = test system: LXRb:RXRa (NR concentration 270 nM, RXRa partner concentration 90 nM)
# Outline: as §1
# [5] = test system: LXRb homodimer (NR concentration 270 nM)
# Outline: as §1
# [6] = test system: PPARa:RXRa (NR concentration 270 nM, RXRa partner concentration 90 nM)
# Outline: as §1
# [7] = test system: PPARg:RXRa (NR concentration 180 nM, RXRa partner concentration 90 nM)
# Outline: as §1
# [8] = test system: PPARg:RXRa 270nM:90nM, anti-RXR (NR concentration 270 nM, RXRa partner concentration 90 nM)
# Outline: as §1
# [9] = test system: PPARg:RXRa 30nM:10nM, anti-RXR (NR concentration 30 nM, RXRa partner concentration 10 nM)
# Outline: as §1
# [10] = test system: PPARg:RXRa 90nM:30nM, anti-RXR (NR concentration 90 nM, RXRa partner concentration 30 nM)
# Outline: as §1
# [11] = test system: PPARg:RXRa DBDmut IVT, anti-RXR (DBD mutation: RXRa K156A/R161A, NR concentration 270 nM, RXRa partner concentration 90 nM)
# Outline: as §1
# [12] = test system: PPARg:RXRa IVT, anti-PPARg (NR concentration 270 nM, RXRa partner concentration 90 nM)
# Outline: as §1
# [13] = test system: PPARg DBDmut:RXRa IVT, anti-PPARg (DBD mutation: PPARg1 K132A/R137A, NR concentration 270 nM, RXRa partner concentration 90 nM)
# Outline: as §1
# [14] = test system: PPARg DBDmut IVT, anti-PPARg (DBD mutation: PPARg1 K132A/R137A, NR concentration 270 nM)
# Outline: as §1
# [15] = test system: PPARg homodimer (NR concentration 180 nM)
# Outline: as §1
# [16] = test system: PXR:RXRa (NR concentration 270 nM, RXRa partner concentration 90 nM)
# Outline: as §1
# [17] = test system: PXR homodimer (NR concentration 270 nM)
# Outline: as §1
# [18] = test system: RARa:RXR (NR concentration 270 nM, RXRa partner concentration 90 nM)
# Outline: as §1
# [19] = test system: RARa homodimer (NR concentration 270 nM)
# Outline: as §1
# [20] = test system: RARb:RXRa (NR concentration 270 nM, RXRa partner concentration 90 nM)
# Outline: as §1
Sequence,PBM binding z-score [1],PBM binding z-score [2],PBM binding z-score [3],PBM binding z-score [4],PBM binding z-score [5],PBM binding z-score [6],PBM binding z-score [7],PBM binding z-score [8],PBM binding z-score [9],PBM binding z-score [10],PBM binding z-score [11],PBM binding z-score [12],PBM binding z-score [13],PBM binding z-score [14],PBM binding z-score [15],PBM binding z-score [16],PBM binding z-score [17],PBM binding z-score [18],PBM binding z-score [19],PBM binding z-score [20]
TCAGATAGGTAAAAGGTGAAAGTCGGTGTGGTAA,2.12,1.87,0.408,2.01,0.00585,4.67,6.03,6.8,6.55,7.29,3.61,3.39,0.424,0.558,1.78,1.84,0.95,2.63,1.51,2.02
ACTTACGGGTCAACGTGGTTATAGCACGCGTATA,6.4,4.01,0.422,3.75,0.534,5.52,5.08,5.39,1.88,4.03,3.4,3.77,1.64,1.34,2.74,3.45,0.0483,4.28,1.23,4.02
TTGAGTAGGTTACCAATGGGGCATTCAGCTTTCT,0.0857,1.41,-0.22,1.21,-0.0643,1.36,1.23,1.9,1.01,1.5,4.77,4.38,0.923,0.772,0.846,0.242,-0.056,0.279,0.0397,1.19
CTCGAAAGGTCGTGATCAGGTGAGTATACCAAAC,5.37,3.83,0.129,3.24,0.0388,4.89,3.12,3.71,1.2,2.73,0.796,1.71,1.37,0.63,2.1,3.28,-0.0349,4.26,0.477,3.96
TCTCGGAGGACTCGAAAGGTCAGAGCTCGACATC,1.95,2.86,1.04,2.66,-0.682,3.21,0.567,2.34,2.29,1.88,1.26,0.952,-0.254,-0.419,1.63,3.16,0.0023,3.76,-0.0102,3.62
ACTTACGGGTCAACGAGGTTATAGCCCGCGTATA,6.28,4.99,0.779,4.32,0.557,5.47,4.98,5.37,2.01,4.01,3.54,3.99,0.579,0.364,2.12,5.03,2.93,4.97,-0.101,4.03
TCTCCGAGGACACGAAAGGTCAGAGCTCGACATC,3.26,3.9,2.63,3.48,0.562,3.68,1.53,2.82,2.39,2.44,1.67,1.97,0.778,0.343,2.54,4.22,0.558,4.27,0.52,4.47
CCTATTAGTTGACCTTAAGGGCAACCGAAGCTCG,6.12,4.18,2.42,4,1.3,4.75,1.81,3,1.29,2.42,1.43,2.7,1.27,0.764,3.46,4.4,1.93,5.12,2.39,3.64
ATATGTGGGTTAGCTGGGGTCATTCAGACTAGGC,4.69,5.5,2.93,4.93,2.51,5.09,5.17,4.9,2.27,4.19,6.16,5.6,3.15,2.88,3.21,6.47,6.39,5.9,1.64,2.96
TCTAGCAGGCCAGAGGGTCTCTCAAGAGGTACGG,-1.4,-0.676,-0.763,-0.66,-1.71,-0.298,0.13,0.975,1.38,1.06,0.543,-0.453,-1.92,-1.94,-0.634,-0.569,-1.12,-0.436,-0.894,-0.239
CCAGAGAGGTGAAAGGTAACTCAGTCTGGTACGC,1.97,1.72,-0.386,1.72,-0.316,4.52,6.53,6.32,4.89,6.42,3.73,4.05,0.0614,-0.0478,2.31,2.19,0.131,3.44,0.813,2.39
GGAACGATGGCAAGTTGATAGCAGAGTTTGATGG,-0.624,-0.756,-0.63,-0.971,-1.01,-0.654,0.339,-0.873,-0.448,-0.709,0.0538,-0.751,-1.07,-0.527,-1.16,-0.323,-0.221,-0.504,-0.494,-0.496
CCTCGGAGGACAACTGGAGGTCAGAGCTGCCAGA,1.53,3.1,5.05,1.94,-0.251,1.99,0.231,0.569,-0.723,0.0567,0.198,0.595,-1.19,-1.87,2.05,2.52,0.545,2.84,0.162,3.07
AATACAGGGTCATCGTAGGCCTGAGTACGCACAG,7.54,5.77,1.91,4.6,1.13,5.95,6.49,5.92,2.71,4.74,2.91,4.07,1.77,1.33,2.11,4.23,0.334,4.79,0.501,4.43
